Most compounds without a hit are left out; they make up all but 10% or so of the library.
HEK cytotox – Cytotoxic Profiling in HEK 293 Cell Line of Diverse Libraries Using Quantitative High-Throughput Screening | HEK 293 viability, ATP luminescence (CellTiter-Glo), 48-72 h | Potency, µM (series often up to 115 µM), for inactives: at the top dose activity change, negative = cytotoxicity, usual class: inhibitors | 6.6% of 94,000 active; note: % is set by controls: 0 for no effect and ±100 for the full control effect; nearly all actives have a fitted effect of over 60% in size
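250 HEK 293 cells/well; compound by pintool; incubated 48 or 72 hr at 37 degree Celsius; CellTiter-Glo added, 10 min RT, luminescence imaged.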
3T3 cytotox – Cytotoxic Profiling in NIH 3T3 Cell Line of Diverse Libraries Using Quantitative High-Throughput Screening; NIH 3T3 viability, CellTiter-Glo ATP luminescence, 48-72 h; Potency, µM (titrated, usually from 96.7 µM), without a hit: at the top dose activity change, negative = cytotoxicity, most hits filed as inhibitors; 4.3% of 94,000 active; note: % is set by controls: 0 for no effect and ±100 for the full control effect; nearly all actives have a fitted effect of over 55% in size
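NIH 3T3 cells at 400 cells/well received 23 nL of compound by pintool and were incubated 48 or 72 h at 37 °C. Viability was read as ATP-coupled CellTiter-Glo luminescence.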
GPT2 inh – Primary qHTS assay for inhibitors of Glutamate pyruvate transaminase 2 (GPT2); Alanine aminotransferase 2 (Homo sapiens), Q8TD30; Recombinant GPT2, coupled pyruvate oxidase/HRP Amplex Red fluorescence; Potency, µM (top dose mostly 57.7 µM), without a hit: at the highest dose activity change, negative = inhibition, usual class: inhibitors; 0.25% of 100,000 active; note: % is set by controls: 0 for no effect and ±100 for the full control effect; nearly all actives have a fitted effect of over 60% in size
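Recombinant GPT2 (10ng/uL) with 250uM a-KG and 2mM L-alanine, 30 min at room temperature, in HEPES pH 7.5 buffer. Pyruvate detected by pyruvate oxidase/HRP/Amplex Red fluorescence after 30 min in the dark; AOA (50uM) as positive control.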
hNpr1 antagonist – Natriuretic polypeptide receptor (hNpr1) antagonism - Primary qHTS; 1.6% of 76,000 active; Potency, µM (highest dose often 46.3 µM), for the others: at the top dose activity change, negative = inhibition, actives largely listed as inhibitors; AID 1347048, 2019; Atrial natriuretic peptide receptor 1 (Homo sapiens), P16066; HEK293 hNpr1 GloSensor cGMP, ANP-stimulated luminescence; calls by dose curve; note: % is set by controls: 0 for no effect and ±100 for the full control effect; nearly all actives have a fitted effect of over 60% in size
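HEK293 cells stably expressing human Npr1 and cGMP GloSensor pGS-40F, loaded 2 h with 2% GloSensor reagent, given compound 30 min at room temperature. Luminescence read before and 20 min after 0.1 nM hNppA.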
Luciferase inh – Firefly luciferase inhibition profiling of diverse chemical library using quantitative high-throughput screening. Luciferin 4-monooxygenase (Photinus pyralis), P08659. purified P. pyralis luciferase, luminescence, biochemical. Potency, µM (top dose mostly 115 µM), usual class: inhibitors. 2.5% of 76,000 active. AID 1347043, 2019; note: % is set by controls: 0 for no effect and ±100 for the full control effect; nearly all actives have a fitted effect of over 65% in size
Target sequence (P08659 whole entry, looked up): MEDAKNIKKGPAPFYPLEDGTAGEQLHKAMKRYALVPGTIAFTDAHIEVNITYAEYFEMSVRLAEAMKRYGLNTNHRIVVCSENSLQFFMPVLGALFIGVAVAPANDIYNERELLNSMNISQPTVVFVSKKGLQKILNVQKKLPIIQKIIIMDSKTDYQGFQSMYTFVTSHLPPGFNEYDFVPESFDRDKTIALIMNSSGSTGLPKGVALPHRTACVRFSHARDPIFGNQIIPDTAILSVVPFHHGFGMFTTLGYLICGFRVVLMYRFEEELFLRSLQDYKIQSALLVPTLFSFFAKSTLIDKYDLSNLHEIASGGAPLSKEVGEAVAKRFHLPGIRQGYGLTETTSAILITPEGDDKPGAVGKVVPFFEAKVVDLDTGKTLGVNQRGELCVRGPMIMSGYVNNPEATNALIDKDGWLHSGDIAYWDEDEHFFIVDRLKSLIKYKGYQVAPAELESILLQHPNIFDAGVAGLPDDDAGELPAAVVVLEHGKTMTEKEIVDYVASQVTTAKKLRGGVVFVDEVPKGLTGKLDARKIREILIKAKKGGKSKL
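Purified P. pyralis luciferase (10nM final) in 50mM Tris acetate pH 7.5, 10mM Mg acetate, 0.01% Tween-20, 0.05% BSA with 10uM D-luciferin and 10uM ATP. Compounds titrated qHTS. Luminescence imaged on CCD.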
NPR1 antag cnf – Natriuretic polypeptide receptor (hNpr1) antagonism - Confirmation; shares compounds with hNpr1 antagonist; 76% of 1,400 active; Potency, µM (highest dose often 57.6 µM), for inactives: at the highest dose activity change, negative = inhibition, most hits filed as inhibitors; HEK293 hNpr1 cGMP GloSensor luminescence, ANP-stimulated; calls by dose curve; note: nearly all actives have a fitted effect of over 70% in size
NPR2 antag – Natriuretic polypeptide receptor (hNpr2) antagonism - Subtype selectivity assay | HEK293 hNpr2 GloSensor cGMP luminescence, CNP-stimulated | Potency, µM (doses to about 57.6 µM), for the others: at the top dose activity change, negative = inhibition, usual class: inhibitors | AID 1347046, 2019 | 67% of 1,400 active | shares compounds with hNpr1 antagonist; calls by dose curve; note: nearly all actives have a fitted effect of over 70% in size
FLuc inh counter – Natriuretic polypeptide receptor (hNpr1) antagonism - Confirmation firefly luciferase (FLuc) inhibition counterscreen; Potency, µM (titrated, usually from 57.6 µM), for inactives: at the top dose activity change, negative = inhibition, most hits filed as inhibitors; shares compounds with hNpr1 antagonist; purified FLuc enzyme, luminescence, Km substrate; 0.7% of 1,400 active; AID 1347047, 2019; note: series mostly up to about 58 µM; 0% is about no effect
GloSensor ctrl – Natriuretic polypeptide receptor (hNpr1) antagonism - Counterscreen GloSensor control cell line | HEK293 GloSensor cGMP, SNP-stimulated, luminescence | shares compounds with hNpr1 antagonist | Potency, µM (doses to about 57.6 µM), without a hit: at the top dose activity change, negative = inhibition, hits mostly inhibitors | 69% of 1,400 active | AID 1347051, 2019; calls by dose curve; note: % is set by controls: 0 for no effect and ±100 for the full control effect; nearly all actives have a fitted effect of over 70% in size
An asterisk follows results filed as active; i = inactive; ? = inconclusive; · = no result shown; [ ] = remark or other dose. Unless noted, calls come from the whole dose curve; as a rule, active = well fitted curve in the direction sought with a large enough effect; inconclusive = small, poorly fitted or top-dose-only effect, or another doubt; inactive = no such curve, though single readings can be large; an effect the other way counts as inactive or inconclusive. Potency is the fitted concentration of half-maximal effect.

SMILES	HEK cytotox	3T3 cytotox	GPT2 inh	hNpr1 antagonist	Luciferase inh	NPR1 antag cnf	NPR2 antag	FLuc inh counter	GloSensor ctrl
COC(=O)CNC(=O)C1CCCN1Cc1ccc(-c2cccc(OC)c2)cc1 (stereo not given)	?	?	i	·	·	·	·	·	·
COc1ccc(NC(=O)c2ccc(-c3nnc4ccc(NC(=O)C5CCC5)cn34)cc2)cc1	?	-4%	i	-30%	i	?	-29%	-19%	-23%
COCCCNC(=O)c1cccc(-c2ccc(OC)nn2)c1	-4%[172 µM]	-15%[138 µM]	·	·	·	·	·	·	·
Cn1ncc2c(C(=O)NCc3cccc(Cl)c3)cc(-c3cccnc3)nc21	?	?	-2%	·	·	·	·	·	·
COc1ccc(OCC2(C)COc3ccc(C(=O)Nc4ccc(OC)nc4)cc3N2)cc1 (stereo not given)	56µM*	?	-2%[88.5 µM]	35µM*	i	35µM*	40µM*	-12%[86.2 µM]	35µM*
O=C(Nc1ccc(Oc2ccccc2)cc1)c1cc2n(n1)CC(c1ccc(Cl)cc1)OC2 (stereo not given)	?	-28%	-1%	3.5µM*	i	3.9µM*	4.8µM*	2%	3.9µM*
Cc1cc(Cn2cc3c4c(cccc42)[C@H](CC(C)C)N[C@H](C(=O)NCc2cncn2C)C3)no1	?	-20%	?	2%	i	·	·	·	·
Cc1ccccc1-c1cnc2[nH]cc(CC(=O)NCc3cccnc3)c2c1	79µM*	?	-23%[88.5 µM]	32µM*	i	31µM*	28µM*	2%[86.2 µM]	25µM*
COc1ccc(-c2nccn3cc(C(=O)NCc4ccc(OC)c(OC)c4)nc23)cc1	?	-26%	i	13µM*	i	19µM*	15µM*	0%	3%
Cc1ccc(-n2c(C3CCN(C(=O)c4cccc(C)c4)CC3)n[nH]c2=O)cc1	-3%	?	-11%	0%	i	·	·	·	·
O=S(=O)(c1cccs1)N1CCCCC1c1nc(CCOCC2CC2)no1 (stereo not given)	?	-38%	-12%	-8%	i	·	·	·	·
O=C(N[C@H]1CO[C@H]2[C@@H]1OC[C@@H]2n1nnnc1Oc1ccccc1)c1ccc(C(F)(F)F)cc1	?	?	i	10µM*	i	11µM*	12µM*	-1%	9.7µM*
COc1ccc(-c2noc([C@@H]3C[C@H](NS(=O)(=O)c4ccc5ccccc5c4)CN3C)n2)cc1	?	?	0%	20µM*	i	24µM*	24µM*	?	19µM*
O=C(COc1ccc(F)cc1)N1CCC(Oc2ccc(-c3noc(C4CC4)n3)cc2)C1 (stereo not given)	?	?	i	11µM*	i	?	?	-2%	31µM*
Cc1noc(C)c1-c1cn(C)c(=O)n2cc(COc3ccc(Cl)cc3)nc12	?	?	3%[88.5 µM]	-10%[70.6 µM]	i	·	·	·	·
O=C(CCC1CCN(c2cc(NC3CC3)ncn2)CC1)Nc1ccccc1	?	-24%	i	?	?	·	·	·	·
CC(C)CCNC(=O)c1ccc(-c2ccc(N3CCSCC3)nc2)cc1	-28%	i	i	-7%	?	·	·	·	·
Cc1ccc(NC(=O)CCC2CCN(S(=O)(=O)c3ccccc3C)CC2)cc1F	-52%	?	3%	?	i	?	?	3%	?
OC1CC(c2cc(NCCOCc3ccc(Cl)cc3)ncn2)C1 (stereo not given)	?	?	-1%	11µM*	i	22µM*	?	-3%	22µM*
COc1ccc(C2Cn3nnc(C(=O)N4CCN(C(=O)c5cc(F)ccc5F)CC4)c3CO2)cc1 (stereo not given)	?	-27%	i	?	i	19µM*	19µM*	4%	19µM*
O=C1COc2ccc(-c3ccc4c(c3)OCO4)nc2CN1Cc1ccc(F)cc1	56µM*	?	-20%[88.5 µM]	?	i	?	35µM*	6%[86.2 µM]	?
COc1cccc(NC(=O)c2cnc3c(c2)N(C(=O)Cc2ccc(C(C)C)cc2)CCC3)c1	22µM*	?	-5%	11µM*	i	19µM*	19µM*	0%	17µM*
CC(C)C1=NOC2(CCN(Cc3ccc(C(F)(F)F)cc3)CC2)C1	?	?	-8%[88.5 µM]	11µM*	i	25µM*	31µM*	1%[86.2 µM]	20µM*
CN1CCC(C(=O)N2Cc3ccccc3CC3(CCCN(CC4CCNCC4)C3)C2)CC1 (stereo not given)	i	i	-10%	·	·	·	·	·	·
CC1=NS(=O)(=O)N(C)C=C1C(=O)OCc1nc(-c2cccc(Cl)c2)no1	?	-19%	i	14µM*	i	22µM*	?	0%	?
COc1ccc(C(=O)N[C@H]2CO[C@H]3[C@@H]2OC[C@H]3OC(=O)Nc2ccccc2)cc1	63µM*	?	i	32µM*	i	40µM*	35µM*	-9%[86.2 µM]	35µM*
COc1ccc(C(=O)N2CCC3(CC2)CC(CN2CCOCC2)N(C)C3)c(OC)n1 (stereo not given)	-13%	-22%	i	·	·	·	·	·	·
COc1ccc(CNC(=O)[C@@H]2Cc3nc[nH]c3CN2C(=O)NC2CCCCC2)cc1	3%[172 µM]	-17%[174 µM]	i	0%[70.6 µM]	i	·	·	·	·

Bioassay records from PubChem.
